# Laboratory results reported in the supplement of paper PMC7595190.
# Values without a mark were called inactive.
# Key:
# Assay in all cases: CellTox Green cytotoxicity fluorescence relative to DMSO vehicle (fold of vehicle RFU); higher = more cell death (loss of membrane integrity), active = 2 or more
# CMK = test system: CMK
# Method in brief: (§1)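 Single compounds from the Selleckchem apoptosis library were applied at final 0.01, 0.1 and 1 µM (0.1% DMSO vehicle) to MV4-11, CMK and Kasumi-1 cells seeded at 4.0 × 10^4 cells per well with CellTox Green reagent. After incubation at 37 °C, 5% CO2, fluorescence was read at 24, 48 and 72 h. Cytotoxicity, meaning loss of membrane integrity, is shown as fold of the DMSO vehicle signal.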
# Kasumi-1 = test system: Kasumi-1
# Method in brief: as §1
# MV4-11 = test system: MV4-11
# Method in brief: as §1
Structure (SMILES),"CellTox Green cytotoxicity fluorescence (CMK; 0.01 µM, 24 h)","CellTox Green cytotoxicity fluorescence (CMK; 0.01 µM, 48 h)","CellTox Green cytotoxicity fluorescence (CMK; 0.01 µM, 72 h)","CellTox Green cytotoxicity fluorescence (CMK; 0.1 µM, 24 h)","CellTox Green cytotoxicity fluorescence (CMK; 0.1 µM, 48 h)","CellTox Green cytotoxicity fluorescence (CMK; 0.1 µM, 72 h)","CellTox Green cytotoxicity fluorescence (CMK; 1 µM, 24 h)","CellTox Green cytotoxicity fluorescence (CMK; 1 µM, 48 h)","CellTox Green cytotoxicity fluorescence (CMK; 1 µM, 72 h)","CellTox Green cytotoxicity fluorescence (Kasumi-1; 0.01 µM, 24 h)","CellTox Green cytotoxicity fluorescence (Kasumi-1; 0.01 µM, 48 h)","CellTox Green cytotoxicity fluorescence (Kasumi-1; 0.01 µM, 72 h)","CellTox Green cytotoxicity fluorescence (Kasumi-1; 0.1 µM, 24 h)","CellTox Green cytotoxicity fluorescence (Kasumi-1; 0.1 µM, 48 h)","CellTox Green cytotoxicity fluorescence (Kasumi-1; 0.1 µM, 72 h)","CellTox Green cytotoxicity fluorescence (Kasumi-1; 1 µM, 24 h)","CellTox Green cytotoxicity fluorescence (Kasumi-1; 1 µM, 48 h)","CellTox Green cytotoxicity fluorescence (Kasumi-1; 1 µM, 72 h)","CellTox Green cytotoxicity fluorescence (MV4-11; 0.01 µM, 24 h)","CellTox Green cytotoxicity fluorescence (MV4-11; 0.01 µM, 48 h)","CellTox Green cytotoxicity fluorescence (MV4-11; 0.01 µM, 72 h)","CellTox Green cytotoxicity fluorescence (MV4-11; 0.1 µM, 24 h)","CellTox Green cytotoxicity fluorescence (MV4-11; 0.1 µM, 48 h)","CellTox Green cytotoxicity fluorescence (MV4-11; 0.1 µM, 72 h)","CellTox Green cytotoxicity fluorescence (MV4-11; 1 µM, 24 h)","CellTox Green cytotoxicity fluorescence (MV4-11; 1 µM, 48 h)","CellTox Green cytotoxicity fluorescence (MV4-11; 1 µM, 72 h)"
C/C(=N\NC(=O)c1cccc(S(=O)(=O)N2CCOCC2)c1)c1cc(Cl)ccc1O,0.984,0.991,1.04,0.936,0.956,0.969,0.942,0.907,0.774,0.938,0.949,0.96,0.974,0.986,0.968,0.937,1.02,1.05,,,,,,,,,
CN[C@@H](C)C(=O)N[C@H](C(=O)N1CCC[C@H]1c1nc(C(=O)c2ccc(F)cc2)cs1)C1CCCCC1,0.96,0.958,0.993,0.965,0.981,1.03,0.964,0.991,0.981,0.997,0.955,0.955,0.998,1.02,1.04,1.03,1.1,1.17,,,,,,,,,
COc1cc(C(=O)N2CCC(N3CCN(C)CC3)CC2)ccc1Nc1ncc2c(n1)N(C)c1ccccc1C(=O)N2C,0.941,0.923,0.891,0.97,0.967,0.941,1.16,1.89,1.71,1.05,1.01,1.01,0.99,0.983,1,1.03,1.33,1.61,1.02,1.01,1.02,1.02,1.03,1.08,1.02,1.29,1.62
COc1ccc(C2=N[C@@H](c3ccc(Cl)cc3)[C@@H](c3ccc(Cl)cc3)N2C(=O)N2CCNC(=O)C2)c(OC(C)C)c1 [Nutlin-3],0.981,0.982,0.971,1,1.01,1.03,1.02,1.01,1.03,1.02,1.01,0.998,0.977,0.977,0.959,1.01,1.01,1.05,0.981,1,0.995,0.991,0.999,1.03,1.01,1.24,1.46
N#Cc1ccc(-c2c(-c3ncn[nH]3)sc(N3CCOCC3)c2C#N)c(F)c1,0.974,0.999,1.04,0.969,0.994,0.919,1.03,1.13,0.932,0.959,0.958,0.957,0.991,1.05,1.05,0.985,1.3,1.41,,,,,,,,,
O=C(NS(=O)(=O)c1ccc(Br)s1)c1ccc(Cl)cc1Cl [Tasisulam],0.98,0.972,0.934,0.99,0.99,0.959,0.986,1,0.903,1.02,1.02,1.01,1.01,0.99,0.984,0.975,0.963,0.96,,,,,,,,,
CCCCC(C=O)NC(=O)C(CC(C)C)NC(=O)C(CC(C)C)NC(C)=O (centres undefined),0.991,0.967,0.962,0.984,0.984,1.01,2.35 (active),3.65 (active),2.82 (active),1.01,0.993,0.999,1.01,1,1,1.03,1.11,1.16,,,,,,,,,
O=C1CCC(N2C(=O)c3ccccc3C2=O)C(=O)N1 (centres undefined) [Thalidomide],0.979,0.985,0.989,0.945,0.95,0.986,0.982,0.962,1.19,0.98,0.96,0.95,0.938,0.934,0.908,0.972,0.981,0.997,0.964,0.959,0.973,0.954,0.962,0.958,0.952,0.965,1.12
CN1CCN(CCCNc2ncc(Cl)c(-c3cc4c(C(=O)NC5CC5)cccc4s3)n2)CC1,0.99,0.985,0.953,0.97,0.978,0.95,0.956,0.993,1,0.943,0.931,0.891,0.958,0.947,0.949,0.953,1.03,1.01,,,,,,,,,
CN(C)CC[C@H](CSc1ccccc1)Nc1ccc(S(=O)(=O)NC(=O)c2ccc(N3CCN(Cc4ccccc4-c4ccc(Cl)cc4)CC3)cc2)cc1[N+](=O)[O-],0.932,0.938,0.907,0.982,0.992,1.02,1.48,1.67,1.52,1.07,1.11,1.18,1.17,1.49,1.66,1.44,1.81,1.84,0.961,1.15,1.31,1.08,1.59,1.88,1.27,2.34 (active),2.59 (active)
Cc1cccc(CC(=O)N2CCc3c2ccc(-c2cn(C)c4ncnc(N)c24)c3F)n1,0.981,0.975,0.966,1,0.997,1,1,1.05,0.907,1.03,1.02,1.02,1.01,1.02,1.04,1.03,1.03,1.04,1.04,1.04,1.06,1.02,1.01,1.02,1.03,1.03,1.04
COc1cccc(-n2c(=O)[nH]c3cc(Cl)n(-c4ccc(-c5cccc(OC)c5O)cc4)c3c2=O)c1,0.99,0.943,1.27,0.996,0.985,0.962,0.95,0.915,0.832,0.97,0.973,1.13,0.99,0.989,0.991,0.947,0.91,0.877,0.975,0.924,,0.975,0.966,0.959,1.01,1,1
CC(C)(C)C[C@@H]1N[C@@H](C(=O)N[C@H]2CC[C@H](O)CC2)[C@H](c2cccc(Cl)c2F)[C@]12C(=O)Nc1cc(Cl)ccc12,0.996,1.03,1.05,0.963,0.971,0.947,1.02,1.04,1.01,1,0.996,1.03,0.991,0.994,1,0.906,1.02,1.04,1.04,1.03,1.05,0.993,1.11,1.22,1.26,2.25 (active),2.49 (active)
COc1nc(-c2ccc3c(c2)OCO3)n(-c2ccc(NC(=O)CSc3ccccc3)cc2)n1 [SecinH3],1.03,1.04,1.05,0.992,0.997,0.985,0.996,1.01,1.01,1.02,1.03,1.04,1.02,1.02,1.01,0.941,0.989,1.02,,,,,,,,,
